Records with an inconclusive call do not appear. Activity calls are given as the source filed them. How the source made its calls, unless noted: active means hit-call score of the fitted dose curve at least 0.9, where 1 is the maximum; inactive means score below 0.9.
Legend:
[1] = read-out: Monocyte Chemoattractant Protein-1 (MCP1), CCL2 (gene 6347); test: BSK_SAg_MCP1: BioMAP Diversity Plus: SAg Assay for Monocyte Chemoattractant Protein-1 (MCP1) Biomarker Activity (AID 2283090); conditions: primary human HUVEC with PBMC; actives raise or lower the signal
Method in brief: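 Values derive from bidirectional fitting of ELISA-measured MCP1 against DMSO controls. Readings were taken 24 h after dosing human vascular endothelial cells co-cultured with peripheral blood mononuclear cells under superantigen stimulation.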

[2] = read-out: E-selectin (Homo sapiens) (UniProt P16581); test: BSK_SAg_Eselectin: BioMAP Diversity Plus: SAg Assay for Eselectin Biomarker Activity (AID 2283091); conditions: primary human HUVEC with PBMC; actives raise or lower the signal
Method in brief: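 Human umbilical vein endothelial cells co-cultured with peripheral blood mononuclear cells, SAg system. E-selectin is measured by ELISA 24 h after dosing and fitted bidirectionally against DMSO. Cytotoxicity is checked by SRB staining of parallel cultures.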

[3] = read-out: Monokine induced gamma interferon (MIG), CXCL9 (gene 4283); test: BSK_SAg_MIG: BioMAP Diversity Plus: SAg Assay for Monokine induced gamma interferon (MIG) Biomarker Activity (AID 2283092); conditions: primary human HUVEC with PBMC; actives raise or lower the signal
Method in brief: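 Endothelial cells and PBMC were co-cultured, exposed to test chemicals, and sampled 24 h later. MIG was measured by ELISA, and responses were fitted in both directions relative to DMSO.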

[4] = BSK_SAg_PBMCCytotoxicity: PBMC Cytotoxicity Assessment in the BioMAP Diversity Plus: SAg Assay (AID 2283093); conditions: primary human HUVEC with PBMC;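 further: PBMC viability measured as Alamar Blue reduction fluorescence at 546/580 nm; fitted both ways against DMSO so a hit may be loss or gain of signal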;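 on AC50: PBMC superantigen activated with SEB plus TSST-1 one hour after compound addition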
Method in brief: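 Alamar Blue reduction (6 h, 546/580 nm) reports PBMC cytotoxicity after 90 h superantigen activation (SEB, TSST-1; 20 ng/mL final each) with 1 h compound pre-treatment. Gain or loss of signal fitted versus DMSO.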

[5] = read-out: Interleukin-8 (IL8), CXCL8 (gene 3576); test: BSK_SAg_IL8: BioMAP Diversity Plus: SAg Assay for Interleukin-8 (IL8) Biomarker Activity (AID 2283094); conditions: primary human HUVEC with PBMC; actives raise or lower the signal
Method in brief: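 ELISA readout of IL-8 from a superantigen-activated endothelial/PBMC primary human co-culture, taken 24 h post-dosing and fitted in both directions against DMSO; parallel SRB total-protein staining flags overt cytotoxicity.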

[6] = BSK_SAg_Proliferation: Cell Proliferation Assessment in the BioMAP Diversity Plus: SAg Assay (AID 2283095); conditions: primary human HUVEC with PBMC;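 further: relative cell number as total protein by SRB absorbance in sub-confluent culture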
Method in brief: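 Relative cell number in the endothelial cell/PBMC co-culture was quantified at 96 h by SRB staining (0.1% SRB, 10% TCA fixation, read at 560 nm). Curves were fitted in both directions relative to DMSO baseline.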

[7] = BSK_SAg_SRB: Viability Assessment in the BioMAP Diversity Plus: SAg Assay (AID 2283096); conditions: primary human HUVEC with PBMC;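 further: cells read one day after compound addition; hits may be either gain or loss of signal compared with DMSO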
Method in brief: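 This overt-cytotoxicity endpoint quantifies protein in human endothelial/PBMC co-cultures at 24 h using SRB absorbance (560 nm) after trichloroacetic acid fixation. Values reflect signal change from the DMSO negative control, fitted bidirectionally.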

[8] = target: human CYP4F12, CYP4F12 (gene 66002) (UniProt Q9HCS2); test: NVS_ADME_hCYP4F12: NovaScreen (NVS) CYP450-related Enzyme Activity (ADME) Assay for human CYP4F12 (AID 2283111; active means hit-call score of the fitted dose curve at least 0.9, where 1 is the maximum)
Method in brief: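 Recombinant enzyme with a fluorescent substrate, signal read at 0.5 h post-dose; activity loss analysed relative to acetonitrile. Compounds first run in duplicate at 10 uM, with follow-up concentration-response testing of actives.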

[9] = target: human CYP19A1, CYP19A1 (gene 1588) (UniProt P11511); test: NVS_ADME_hCYP19A1: NovaScreen (NVS) CYP450-related Enzyme Activity (ADME) Assay for human CYP19A1 (AID 2283098; active means hit-call score of the fitted dose curve at least 0.9, where 1 is the maximum;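 on AC50: potency for inhibitors seen as loss of fluorescent enzyme signal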)
Chain of human CYP19A1, CYP19A1 (gene 1588) (P11511 whole entry, looked up): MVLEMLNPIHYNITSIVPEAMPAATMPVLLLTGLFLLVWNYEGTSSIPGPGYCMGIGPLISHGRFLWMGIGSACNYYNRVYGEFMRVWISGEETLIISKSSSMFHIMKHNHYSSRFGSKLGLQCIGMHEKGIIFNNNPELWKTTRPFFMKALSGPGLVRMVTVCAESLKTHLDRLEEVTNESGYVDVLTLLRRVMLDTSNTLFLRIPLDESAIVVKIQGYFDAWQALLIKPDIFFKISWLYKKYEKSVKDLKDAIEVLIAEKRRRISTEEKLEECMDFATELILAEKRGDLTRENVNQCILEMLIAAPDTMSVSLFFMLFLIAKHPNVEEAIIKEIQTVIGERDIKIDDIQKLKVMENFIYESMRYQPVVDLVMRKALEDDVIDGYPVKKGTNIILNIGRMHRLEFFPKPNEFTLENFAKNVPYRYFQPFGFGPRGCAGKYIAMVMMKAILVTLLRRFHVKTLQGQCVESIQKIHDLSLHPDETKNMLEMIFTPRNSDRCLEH
Method in brief: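 Compounds were first screened at 10 uM in duplicate against purified enzyme, with a fluorogenic substrate and fluorescence intensity detection after 0.5 h. Inhibition appears as reduced signal against acetonitrile control.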

[10] = target: human CYP1A1, CYP1A1 (gene 1543) (UniProt P04798); test: NVS_ADME_hCYP1A1: NovaScreen (NVS) CYP450-related Enzyme Activity (ADME) Assay for human CYP1A1 (AID 2283100; active means hit-call score of the fitted dose curve at least 0.9, where 1 is the maximum)
Chain of human CYP1A1, CYP1A1 (gene 1543) (P04798 whole entry, looked up): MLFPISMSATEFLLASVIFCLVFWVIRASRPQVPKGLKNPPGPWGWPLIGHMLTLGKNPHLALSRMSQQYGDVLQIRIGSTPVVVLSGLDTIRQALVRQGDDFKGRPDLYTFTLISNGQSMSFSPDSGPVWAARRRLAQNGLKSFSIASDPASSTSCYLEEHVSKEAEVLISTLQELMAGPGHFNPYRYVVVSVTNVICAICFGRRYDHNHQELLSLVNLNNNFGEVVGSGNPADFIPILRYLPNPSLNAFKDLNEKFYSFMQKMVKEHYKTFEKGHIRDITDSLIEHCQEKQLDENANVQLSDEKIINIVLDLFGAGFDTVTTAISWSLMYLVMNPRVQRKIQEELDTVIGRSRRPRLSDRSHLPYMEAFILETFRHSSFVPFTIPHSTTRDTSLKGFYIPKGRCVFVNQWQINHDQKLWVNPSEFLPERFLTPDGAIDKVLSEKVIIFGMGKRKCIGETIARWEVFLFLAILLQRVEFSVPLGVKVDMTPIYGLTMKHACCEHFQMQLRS
Method in brief: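 Recombinant CYP1A1 with a fluorogenic substrate, cell-free, read 1 h after dosing; acetonitrile as negative control. Single-concentration screen at 10 uM in duplicate, then concentration-response up to 20 uM for chemicals meeting ~30% inhibition threshold.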

[11] = target: human CYP2B6, CYP2B6 (gene 1555) (UniProt P20813); test: NVS_ADME_hCYP2B6: NovaScreen (NVS) CYP450-related Enzyme Activity (ADME) Assay for human CYP2B6 (AID 2283101; active means hit-call score of the fitted dose curve at least 0.9, where 1 is the maximum)
Chain of human CYP2B6, CYP2B6 (gene 1555) (P20813 whole entry, looked up): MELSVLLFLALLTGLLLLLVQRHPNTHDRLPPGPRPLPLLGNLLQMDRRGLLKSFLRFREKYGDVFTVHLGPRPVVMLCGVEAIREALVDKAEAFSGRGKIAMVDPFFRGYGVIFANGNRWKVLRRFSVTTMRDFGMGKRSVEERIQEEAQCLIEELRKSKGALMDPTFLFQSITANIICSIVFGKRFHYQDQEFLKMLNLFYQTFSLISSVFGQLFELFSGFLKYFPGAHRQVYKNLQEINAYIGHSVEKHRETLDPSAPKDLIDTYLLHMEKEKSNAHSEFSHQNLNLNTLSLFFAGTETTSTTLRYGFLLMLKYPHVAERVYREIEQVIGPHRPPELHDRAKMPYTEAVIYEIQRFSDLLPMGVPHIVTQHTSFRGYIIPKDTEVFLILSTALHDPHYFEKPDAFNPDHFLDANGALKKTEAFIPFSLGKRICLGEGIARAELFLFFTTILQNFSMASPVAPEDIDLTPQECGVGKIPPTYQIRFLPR
Method in brief: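 Cell-free recombinant enzyme assay with a fluorogenic substrate; fluorescence intensity read 1 hour after dosing. Loss of signal relative to acetonitrile negative control indicates inhibition. Primary screen run in duplicate at 10 uM, actives then tested in concentration series.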

[12] = target: human CYP2J2, CYP2J2 (gene 1573) (UniProt P51589); test: NVS_ADME_hCYP2J2: NovaScreen (NVS) CYP450-related Enzyme Activity (ADME) Assay for human CYP2J2 (AID 2283106; active means hit-call score of the fitted dose curve at least 0.9, where 1 is the maximum)
Chain of human CYP2J2, CYP2J2 (gene 1573) (P51589 whole entry, looked up): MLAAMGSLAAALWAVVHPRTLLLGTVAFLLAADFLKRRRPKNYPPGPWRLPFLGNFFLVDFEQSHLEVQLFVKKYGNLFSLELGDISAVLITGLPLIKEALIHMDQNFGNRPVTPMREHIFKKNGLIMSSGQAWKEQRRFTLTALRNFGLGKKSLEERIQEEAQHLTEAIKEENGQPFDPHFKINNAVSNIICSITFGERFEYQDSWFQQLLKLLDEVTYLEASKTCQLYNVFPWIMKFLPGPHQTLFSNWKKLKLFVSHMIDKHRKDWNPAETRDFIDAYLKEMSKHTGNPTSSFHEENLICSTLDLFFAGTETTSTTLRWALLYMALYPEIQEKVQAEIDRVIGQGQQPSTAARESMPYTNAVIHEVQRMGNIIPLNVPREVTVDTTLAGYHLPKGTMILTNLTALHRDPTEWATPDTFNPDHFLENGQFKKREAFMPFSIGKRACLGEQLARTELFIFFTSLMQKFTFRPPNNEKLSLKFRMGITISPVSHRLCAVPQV
Method in brief: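 Chemicals were first tested at 10 uM in duplicate, and hits meeting criteria such as 30% inhibition were run in singleton concentration series with a 20 uM top concentration. Enzyme activity of recombinant CYP2J2 was measured by fluorescence after 1 h, relative to acetonitrile.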

[13] = target: human CYP2C9, CYP2C9 (gene 1559) (UniProt P11712); test: NVS_ADME_hCYP2C9: NovaScreen (NVS) CYP450-related Enzyme Activity (ADME) Assay for human CYP2C9 (AID 2283108; active means hit-call score of the fitted dose curve at least 0.9, where 1 is the maximum)
Chain of human CYP2C9, CYP2C9 (gene 1559) (P11712 whole entry, looked up): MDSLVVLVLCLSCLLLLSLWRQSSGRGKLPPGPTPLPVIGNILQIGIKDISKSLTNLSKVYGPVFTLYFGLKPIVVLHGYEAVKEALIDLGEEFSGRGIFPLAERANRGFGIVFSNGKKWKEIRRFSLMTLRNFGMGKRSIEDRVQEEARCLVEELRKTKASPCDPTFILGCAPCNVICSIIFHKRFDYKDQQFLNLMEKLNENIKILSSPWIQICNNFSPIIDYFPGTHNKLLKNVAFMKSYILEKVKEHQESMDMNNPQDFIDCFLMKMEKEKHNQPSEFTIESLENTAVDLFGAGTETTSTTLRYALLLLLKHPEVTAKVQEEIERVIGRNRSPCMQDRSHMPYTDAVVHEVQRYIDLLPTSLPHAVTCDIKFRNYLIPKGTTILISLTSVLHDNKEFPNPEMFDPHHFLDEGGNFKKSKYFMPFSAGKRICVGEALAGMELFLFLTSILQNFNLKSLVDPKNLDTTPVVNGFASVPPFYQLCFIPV
Method in brief: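 Cell-free assay of recombinant human CYP2C9 produced in Sf9 cells, with enzyme activity read by fluorescence intensity 0.75 h after compound addition. Loss of signal versus an acetonitrile negative control indicates inhibition. Primary screen used 10 uM in duplicate; actives were retested in concentration series.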

[14] = target: Cytochrome P450 3A4 (Homo sapiens) (UniProt P08684); test: NVS_ADME_hCYP3A4: NovaScreen (NVS) CYP450-related Enzyme Activity (ADME) Assay for human CYP3A4 (AID 2283110; active means hit-call score of the fitted dose curve at least 0.9, where 1 is the maximum)
Chain of Cytochrome P450 3A4 (Homo sapiens) (P08684 whole entry, looked up): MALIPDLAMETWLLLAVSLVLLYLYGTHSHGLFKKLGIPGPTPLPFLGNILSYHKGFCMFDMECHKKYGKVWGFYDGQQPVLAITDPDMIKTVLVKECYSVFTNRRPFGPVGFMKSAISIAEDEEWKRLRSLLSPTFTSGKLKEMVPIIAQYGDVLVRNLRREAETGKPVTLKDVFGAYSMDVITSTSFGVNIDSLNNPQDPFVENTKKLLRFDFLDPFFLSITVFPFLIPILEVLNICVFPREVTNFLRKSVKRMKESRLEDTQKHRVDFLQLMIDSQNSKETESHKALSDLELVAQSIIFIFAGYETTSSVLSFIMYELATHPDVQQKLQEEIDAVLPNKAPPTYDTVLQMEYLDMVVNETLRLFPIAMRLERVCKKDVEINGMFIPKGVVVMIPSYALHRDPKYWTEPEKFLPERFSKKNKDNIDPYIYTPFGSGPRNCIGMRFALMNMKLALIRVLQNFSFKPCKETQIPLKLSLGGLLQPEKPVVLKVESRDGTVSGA
Method in brief: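 Activity is derived from decreased fluorescence intensity relative to acetonitrile, measured 0.33 hour after dosing insect-cell-expressed CYP3A4 in a cell-free format. Screening used 10 uM in duplicate before concentration-response follow-up.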

[15] = target: Cytochrome P450 2C19 (Homo sapiens) (UniProt P33261); test: NVS_ADME_hCYP2C19: NovaScreen (NVS) CYP450-related Enzyme Activity (ADME) Assay for human CYP2C19 (AID 2283113; active means hit-call score of the fitted dose curve at least 0.9, where 1 is the maximum;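 on AC50: potency for inhibition seen as loss of fluorescent signal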)
Method in brief: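 Cell-free recombinant human CYP2C19 from insect cells, fluorescent substrate; activity read by fluorescence intensity 1 h after dosing. Primary screen in duplicate at 10 uM; actives retested in concentration series. Signal loss versus acetonitrile negative control.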

[16] = target: rat CYP2A1, Cyp2a1 (gene 24894) (UniProt P11711); test: NVS_ADME_rCYP2A1: NovaScreen (NVS) CYP450-related Enzyme Activity (ADME) Assay for rat CYP2A1 (AID 2283114)
Chain of rat CYP2A1, Cyp2a1 (gene 24894) (P11711 whole entry, looked up): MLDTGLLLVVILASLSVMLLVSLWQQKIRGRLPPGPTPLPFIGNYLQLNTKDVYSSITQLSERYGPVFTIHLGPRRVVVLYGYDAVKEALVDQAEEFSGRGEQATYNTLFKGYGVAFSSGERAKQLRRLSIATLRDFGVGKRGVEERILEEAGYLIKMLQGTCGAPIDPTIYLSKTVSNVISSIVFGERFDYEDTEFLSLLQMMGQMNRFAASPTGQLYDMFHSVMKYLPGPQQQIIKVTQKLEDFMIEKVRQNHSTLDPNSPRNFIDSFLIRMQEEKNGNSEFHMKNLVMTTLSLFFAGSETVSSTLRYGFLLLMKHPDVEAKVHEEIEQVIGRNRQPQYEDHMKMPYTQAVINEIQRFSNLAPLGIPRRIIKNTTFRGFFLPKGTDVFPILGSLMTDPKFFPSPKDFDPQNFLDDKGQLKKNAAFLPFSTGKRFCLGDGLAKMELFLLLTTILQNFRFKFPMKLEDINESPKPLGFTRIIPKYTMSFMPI
Method in brief: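 Cell-free fluorescence enzyme-activity read on recombinant rat CYP2A1, taken 0.75 h post-dosing. Compounds were screened in duplicate at 10 uM, then hits tested in concentration series (max 20 uM); inhibition scored relative to acetonitrile baseline.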

[17] = target: human CYP1A2, CYP1A2 (gene 1544) (UniProt P05177); test: NVS_ADME_hCYP1A2: NovaScreen (NVS) CYP450-related Enzyme Activity (ADME) Assay for human CYP1A2 (AID 2283102; active means hit-call score of the fitted dose curve at least 0.9, where 1 is the maximum;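 further: potency for inhibition since loss of fluorescence marks reduced CYP1A2 activity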)
Method in brief: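 Recombinant human CYP1A2 from insect cells, cell-free, fluorogenic substrate; read 0.5 h after dosing with loss of fluorescence signal indicating inhibition. Primary screen in duplicate at 10 uM, acetonitrile as negative control.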

[18] = target: human CYP2C8, CYP2C8 (gene 1558) (UniProt P10632); test: NVS_ADME_hCYP2C8: NovaScreen (NVS) CYP450-related Enzyme Activity (ADME) Assay for human CYP2C8 (AID 2283104)
Chain of human CYP2C8, CYP2C8 (gene 1558) (P10632 whole entry, looked up): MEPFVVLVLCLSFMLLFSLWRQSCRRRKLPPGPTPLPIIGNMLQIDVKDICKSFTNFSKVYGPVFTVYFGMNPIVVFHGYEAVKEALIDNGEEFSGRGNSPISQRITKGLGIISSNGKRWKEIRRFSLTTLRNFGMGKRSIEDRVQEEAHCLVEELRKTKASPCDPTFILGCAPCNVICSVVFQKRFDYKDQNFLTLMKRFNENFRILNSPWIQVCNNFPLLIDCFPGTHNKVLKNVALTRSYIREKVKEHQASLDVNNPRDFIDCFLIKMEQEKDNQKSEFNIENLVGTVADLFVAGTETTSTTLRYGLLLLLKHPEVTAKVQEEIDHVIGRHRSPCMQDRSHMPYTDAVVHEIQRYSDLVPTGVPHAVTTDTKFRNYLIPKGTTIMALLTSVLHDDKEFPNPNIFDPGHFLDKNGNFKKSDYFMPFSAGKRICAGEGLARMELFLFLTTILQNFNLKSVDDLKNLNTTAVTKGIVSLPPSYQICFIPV
Method in brief: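 Fluorescence readout of substrate turnover by recombinant CYP2C8 after 0.5 h, baseline acetonitrile. Single-concentration duplicate screen at 10 uM preceded singleton concentration series (max 20 uM) for compounds passing the inhibition threshold.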

[19] = target: human CYP2D6, CYP2D6 (gene 1565) (UniProt P10635); test: NVS_ADME_hCYP2D6: NovaScreen (NVS) CYP450-related Enzyme Activity (ADME) Assay for human CYP2D6 (AID 2283107; active means hit-call score of the fitted dose curve at least 0.9, where 1 is the maximum)
Method in brief: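 Cell-free assay using recombinant human CYP2D6 expressed in insect cells, with a fluorogenic substrate read after 1 h. Primary screen in duplicate at 10 uM; actives followed up in concentration series. Loss of signal fitted relative to acetonitrile.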

Chain of E-selectin (Homo sapiens) (P16581 whole entry, looked up): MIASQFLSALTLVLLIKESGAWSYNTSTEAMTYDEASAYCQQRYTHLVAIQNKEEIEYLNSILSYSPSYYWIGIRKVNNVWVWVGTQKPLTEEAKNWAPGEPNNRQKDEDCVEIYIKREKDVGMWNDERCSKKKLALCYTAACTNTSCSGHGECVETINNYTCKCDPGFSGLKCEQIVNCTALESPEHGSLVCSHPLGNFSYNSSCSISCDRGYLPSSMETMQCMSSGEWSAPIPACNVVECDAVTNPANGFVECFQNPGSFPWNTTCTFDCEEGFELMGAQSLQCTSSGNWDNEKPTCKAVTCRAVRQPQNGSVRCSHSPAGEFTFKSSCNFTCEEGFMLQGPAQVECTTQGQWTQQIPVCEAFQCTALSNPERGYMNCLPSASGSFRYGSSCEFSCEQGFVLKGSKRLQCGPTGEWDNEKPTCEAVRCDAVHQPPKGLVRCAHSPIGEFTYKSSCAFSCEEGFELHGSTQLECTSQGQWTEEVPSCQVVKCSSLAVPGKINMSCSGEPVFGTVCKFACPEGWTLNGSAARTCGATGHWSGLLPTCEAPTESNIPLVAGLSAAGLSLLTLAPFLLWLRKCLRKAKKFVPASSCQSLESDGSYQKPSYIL

## ClC1C(Cl)C(Cl)C(Cl)C(Cl)C1Cl (stereo unspecified)
[1]
  outcome: inactive
[2]
  outcome: inactive
[3]
  outcome: inactive
[4]
  outcome: inactive
[5]
  outcome: inactive
[6]
  outcome: inactive
[7]
  outcome: inactive
[8]
  AC50: 17.3 µM (active)

## CC(C)(C)C(O)/C(=C\c1ccc(Cl)cc1Cl)n1cncn1 (stereo unspecified)
[1]
  AC50: 31.8 µM (active)
[2]
  AC50: 27.3 µM (active)
[3]
  outcome: inactive
[4]
  outcome: inactive
[5]
  AC50: 32.2 µM (active)
[6]
  AC50: 29.2 µM (active)
[7]
  AC50: 29.9 µM (active)
[9]
  AC50: 4.73 µM (active)
[10]
  AC50: 0.705 µM (active)
[11]
  AC50: 0.974 µM (active)
[12]
  AC50: 2.21 µM (active)
[13]
  AC50: 0.721 µM (active)
[14]
  AC50: 1.2 µM (active)
[15]
  AC50: 0.00727 µM (active)
[16]
  AC50: 0.477 µM (active)

## CCCN(CCOc1c(Cl)cc(Cl)cc1Cl)C(=O)n1ccnc1
[1]
  AC50: 29.6 µM (active)
[2]
  AC50: 20.6 µM (active)
[3]
  AC50: 32.5 µM (active)
[4]
  AC50: 20 µM (active)
[5]
  AC50: 15.5 µM (active)
[6]
  AC50: 30.4 µM (active)
[7]
  outcome: inactive
[9]
  AC50: 0.784 µM (active)
[10]
  AC50: 0.453 µM (active)
[11]
  AC50: 0.124 µM (active)
[17]
  AC50: 0.616 µM (active)
[18]
  AC50: 1.85 µM (active)
[12]
  AC50: 0.094 µM (active)
[19]
  AC50: 2.18 µM (active)
[13]
  AC50: 0.578 µM (active)
[15]
  AC50: 0.0245 µM (active)
[16]
  AC50: 0.512 µM (active)

## O=[N+]([O-])c1c(Cl)c(Cl)c(Cl)c(Cl)c1Cl
[1]
  outcome: inactive
[2]
  AC50: 20 µM (active)
[3]
  outcome: inactive
[4]
  outcome: inactive
[5]
  outcome: inactive
[6]
  AC50: 31.2 µM (active)
[7]
  outcome: inactive
[9]
  outcome: inactive
[10]
  outcome: inactive

## CCC(C)(NC(=O)c1cc(Cl)c(C)c(Cl)c1)C(=O)CCl (stereo unspecified)
[1]
  AC50: 10.3 µM (active)
[2]
  AC50: 7.45 µM (active)
[3]
  AC50: 10.5 µM (active)
[4]
  AC50: 20 µM (active)
[5]
  AC50: 5.75 µM (active)
[6]
  AC50: 1.92 µM (active)
[7]
  AC50: 23.6 µM (active)
[15]
  outcome: inactive

## CCOC1Oc2ccc(OS(C)(=O)=O)cc2C1(C)C (stereo unspecified)
[1]
  outcome: inactive
[2]
  AC50: 23.5 µM (active)
[3]
  outcome: inactive
[4]
  AC50: 25.9 µM (active)
[5]
  AC50: 10.1 µM (active)
[6]
  outcome: inactive
[7]
  outcome: inactive
[11]
  AC50: 5.43 µM (active)
[15]
  AC50: 3.56 µM (active)

— PubChem BioAssay (EPA / NIEHS)
